# Structures can show the parent of a compound that is named as a salt.
# Tested on: replication-induced senescent mouse newborn dermal fibroblasts (NBF)
# Assay: relative cell viability of senescent cells (fraction); higher = less killing of senescent cells
# Conditions: 1 µM; 3 days
# Experimental: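 Replication-induced senescent newborn mouse skin fibroblasts (NBFs) in 24-well plates were treated with a Selleck FDA-approved drug library at 1 µM for 3 days.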
row,Structure (SMILES),relative cell viability
1,O=C(O)c1cc(/N=N/c2ccc(S(=O)(=O)Nc3ccccn3)cc2)ccc1O [Sulfasalazine],1.3
2,CS(=O)(=O)OCCCCOS(C)(=O)=O [Busulfan],1.03
3,C[C@]12CC[C@@H]3c4ccc(O)cc4CC[C@H]3[C@@H]1CCC2=O [Estrone],1
4,CN1C(C(=O)Nc2ccccn2)=C(O)c2ccccc2S1(=O)=O [Piroxicam],0.562
5,CCOc1ccc(Cc2cc([C@@H]3O[C@H](CO)[C@@H](O)[C@H](O)[C@H]3O)ccc2Cl)cc1 [Dapagliflozin],1.2
6,COc1ccc2cc([C@H](C)C(=O)O)ccc2c1 [Naproxen Sodium],0.686
7,O=C(c1ccccc1)c1ccc2n1CCC2C(=O)O (stereo not drawn) [Ketorolac],0.977
8,CCOc1cc2ncc(C#N)c(Nc3ccc(F)c(Cl)c3)c2cc1NC(=O)/C=C/CN(C)C [Pelitinib (EKB-569)],1.01
9,Cc1ccnc2c1NC(=O)c1cccnc1N2C1CC1 [Nevirapine],1.02
10,Nc1ccn([C@@H]2O[C@H](CO)[C@@H](O)C2(F)F)c(=O)n1 [Gemcitabine],0.11
11,C[C@]12C=CC(=O)N[C@@H]1CC[C@@H]1[C@@H]2CC[C@]2(C)[C@@H](C(=O)Nc3cc(C(F)(F)F)ccc3C(F)(F)F)CC[C@@H]12 [Dutasteride],0.986
12,O=C(O)c1ccc(-n2nc(-c3ccccc3O)nc2-c2ccccc2O)cc1 [Deferasirox],1.07
13,CN(CCOc1ccc(NS(C)(=O)=O)cc1)CCc1ccc(NS(C)(=O)=O)cc1 [Dofetilide],1.02
14,O=C(O)c1cccnc1 [Nicotinic Acid],0.937
15,CS(=O)(=O)N1CCN(Cc2cc3nc(-c4cccc5[nH]ncc45)nc(N4CCOCC4)c3s2)CC1 [Pictilisib (GDC-0941)],0.681
16,NS(=O)(=O)c1cc2c(cc1Cl)N=CNS2(=O)=O [Chlorothiazide],0.952
17,CO[C@H]1/C=C/O[C@@]2(C)Oc3c(C)c(O)c4c(O)c(c(/C=N/N5CCN(C6CCCC6)CC5)c(O)c4c3C2=O)NC(=O)/C(C)=C\C=C\[C@H](C)[C@H](O)[C@@H](C)[C@@H](O)[C@@H](C)[C@H](OC(C)=O)[C@@H]1C [Rifapentine],0.659
18,Cc1ccc(F)c(NC(=O)Nc2ccc(-c3cccc4[nH]nc(N)c34)cc2)c1 [Linifanib (ABT-869)],0.927
19,CC1=C(/C=C/C(C)=C/C=C/C(C)=C/C(=O)O)C(C)(C)CCC1 [Tretinoin],0.466
20,O=C(Nc1cccc2c(=O)cc(-c3nnn[nH]3)oc12)c1ccc(OCCCCc2ccccc2)cc1 [Pranlukast],1.01
21,CC(C)(C)NC(=O)[C@H]1CC[C@H]2[C@@H]3CC[C@H]4NC(=O)C=C[C@]4(C)[C@H]3CC[C@]12C [Finasteride],0.942
22,CCOC(=O)C1=C(C)NC(C)=C(C(=O)OC)C1c1cccc(Cl)c1Cl (stereo not drawn) [Felodipine],1
23,COc1cc2ncnc(Nc3ccc(F)c(Cl)c3)c2cc1OCCCN1CCOCC1 [Gefitinib (ZD1839)],1.01
24,CCN(CCO)CCCOc1ccc2c(Nc3cc(CC(=O)Nc4cccc(F)c4)[nH]n3)ncnc2c1 [Barasertib (AZD1152-HQPA)],1
25,CN(C)[C@@H](CCOc1cccc2ccccc12)c1ccccc1 [Dapoxetine HCl],1.08
26,Nc1nc(Cl)nc2c1ncn2[C@H]1C[C@H](O)[C@@H](CO)O1 [Cladribine],0.924
27,COCCc1ccc(OCC(O)CNC(C)C)cc1 (stereo not drawn) [Metoprolol Tartrate],1.1
28,COc1cc(C(=O)NS(=O)(=O)c2ccccc2C)ccc1Cc1cn(C)c2ccc(NC(=O)OC3CCCC3)cc12 [Zafirlukast],0.957

# Source: the supplement of paper PMC7184167
